Test results published in PubChem BioAssay (NCATS).
Results filed as inconclusive are left out. Unless noted, calls come from the whole dose curve.

test: Confirmation and Secondary Assay for Modulators of Hemoglobin Beta Chain Splicing at IVS2 705 locus (AID 930; active = well fitted activation curve with a large enough effect;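 note: HeLa cells stably expressing the EGFP-705 splicing reporter; GFP fluorescence per well restored by corrected splicing of the IVS2-705 intron in EGFP; % of control where 0% means no effect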); details: HeLa EGFP-705 splicing reporter, GFP fluorescence, 48 h; series mostly up to 38.3 µM; activation: at the top concentration
Outline: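 Assay measures total GFP intensity per well in HeLa EGFP-705 cells after 2 days with compound; mis-splicing normally truncates EGFP, so fluorescence indicates corrected splicing.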

activation, inactive:
CN(C)C(=O)c1ccc(-c2nc(NCc3cccnc3)c3ccccc3n2)cc1 -0.024%, Cc1cccc(CNc2cc(-c3cccc(NS(C)(=O)=O)c3)ncn2)c1 0.276%, Cc1noc(C)c1-c1nccc(N2CCNCC2)n1 -0.362%, c1ccc(Nc2ncnc3ccc(-c4cccnc4)cc23)cc1 0.845%, c1ccc2c(N3CCNCC3)nc(-c3ccoc3)nc2c1 1.72%, CN(C)Cc1ccccc1-c1cncnc1NCc1ccccc1 2%, COc1ccccc1CNc1ncncc1-c1ccc(N(C)C)cc1 -0.684%, CN(C)Cc1ccccc1-c1ccc2ncnc(NC3CC3)c2c1 -0.171%, COc1cccc(-c2nc(N3CCNCC3)c3ccccc3n2)c1 -0.162%, CN1CCN(c2ccnc(-c3ccccc3C(F)(F)F)n2)CC1 -0.159%, Cc1cccc(CNc2ccnc(-c3cccc(NS(C)(=O)=O)c3)n2)c1 0.463%, CN1CCN(c2nc(-c3cccc(NS(C)(=O)=O)c3)nc3ccccc23)CC1 -0.53%, CN(C)Cc1ccccc1-c1ccc2ncnc(NCc3cccs3)c2c1 0.0546%

test: qHTS Assay for Lipid Storage Modulators (AID 1519); details: Drosophila S3 cells, BODIPY lipid droplet/cell ratio, laser cytometry; at 57.5 µM (top of the series); cells loaded with oleic acid; note: % is set by controls: 0 for no effect and ±100 for the full control effect
Outline: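 Cells seeded at 5,000 per well were treated with compounds over a concentration series and loaded with oleic acid (400 uM, as added). Lipid droplet fluorescence (488 nm excitation, 500-530 nm channel) was read by laser-scanning cytometry and normalized to 20 uM Triacsin C.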

Activity change, negative = inhibition, inactive:
CN(C)C(=O)c1ccc(-c2nc(NCc3cccnc3)c3ccccc3n2)cc1 8.76%, N#Cc1cccc(NC(=O)N2CC3(CCN(C(=O)c4cccc(F)c4)CC3)C2)c1 4.13%, CC(C)NC(=O)N1CCC2(CC1)CCN(C(=O)c1cnccn1)CC2 0.356%, Cc1cccc(CNc2cc(-c3cccc(NS(C)(=O)=O)c3)ncn2)c1 -2.47%, COc1ccc(C(=O)N2CCC3(CC2)CN(c2ccccn2)C3)cc1 6.8%, Cc1noc(C)c1-c1nccc(N2CCNCC2)n1 6.06%, c1ccc(Nc2ncnc3ccc(-c4cccnc4)cc23)cc1 7.8%, CS(=O)(=O)N1CCC[C@@]2(CCN(c3ccncc3)C2)C1 -0.375%, O=C(c1ccncc1)N1CCC[C@@]2(CCN(c3cccc(-c4ccccc4)c3)C2)C1 1.7%, c1ccc2c(N3CCNCC3)nc(-c3ccoc3)nc2c1 8.78%, O=C(c1csnn1)N1CCC2(CCCN(c3ccncc3)C2)CC1 -0.384%, N#Cc1ccc(CN2CCCC3(CCN(C(=O)c4cc(C(F)(F)F)cc(C(F)(F)F)c4)CC3)C2)cc1 1.75%, N#Cc1ccccc1-c1ccc2ncnc(NCc3cccs3)c2c1 2.64%, CN(C)C(=O)c1ccc(-c2ccc3ncnc(NCc4cccnc4)c3c2)cc1 8.52%, CN(C)Cc1ccccc1-c1cncnc1NCc1ccccc1 4.16%, O=C(c1cnccn1)N1CCC2(CCN(Cc3ccncc3)CC2)CC1 3.75%, O=C(Nc1cccc(F)c1)N1CCC2(CC1)CCN(C(=O)c1cc(C(F)(F)F)cc(C(F)(F)F)c1)CC2 -8.79%, N#Cc1ccc(CN2CCCC3(CCNCC3)C2)cc1 1.45%, O=C(Nc1ccccc1)N1CCCC2(CCNCC2)C1 3.78%, COc1ccccc1CNc1ncncc1-c1ccc(N(C)C)cc1 7.79%, O=S(=O)(c1ccccc1)N1CCC2(CCN(c3ccncc3)CC2)CC1 3.52%, CN(C)Cc1ccccc1-c1ccc2ncnc(NC3CC3)c2c1 9.69%, Cc1ccccc1-c1cncnc1N1CCNCC1 10.2%, COCC(=O)N1CCC2(CC1)CN(Cc1nccs1)C2 3.6%, O=C(Oc1ccccc1)N1CCC2(CCCN(c3ccncc3)C2)CC1 4.64%, COc1ccc(Oc2ncc3nc(CCc4ccccc4)c(=O)n(C)c3n2)cc1 -3.44%, COc1cccc(-c2nc(N3CCNCC3)c3ccccc3n2)c1 5.82%, COc1ccc(NC(=O)N2CC[C@@]3(CCCN(C(=O)c4ccncc4)C3)C2)cc1 2.47%, O=c1c(-c2cc(F)cc(F)c2)nc2cnc(Oc3ccccc3)nc2n1C[C@H]1CCCO1 -6.47%, COCCn1c(=O)c(-c2ccc(F)cc2)nc2cnc(Oc3ccc(OC)cc3)nc21 -18.7%, CN1CCN(c2ccnc(-c3ccccc3C(F)(F)F)n2)CC1 3.24%, c1ccc(C(c2ccccc2)N2CC3(CCNCC3)C2)cc1 0.527%, CS(=O)(=O)N1CCC2(CCCN(Cc3ccccc3)C2)CC1 0.839%, Cc1cccc(CNc2ccnc(-c3cccc(NS(C)(=O)=O)c3)n2)c1 8.1%, CN1CCN(c2nc(-c3cccc(NS(C)(=O)=O)c3)nc3ccccc23)CC1 4.29%, COc1ccccc1CN1CCC2(CC1)CCN(C(=O)c1cc(C(F)(F)F)cc(C(F)(F)F)c1)CC2 0.332%, COc1ccc(NC(=O)N2CCC3(CC2)CCN(C(=O)c2cc(C(F)(F)F)cc(C(F)(F)F)c2)CC3)cc1 -8%, CN(C)Cc1ccccc1-c1ccc2ncnc(NCc3cccs3)c2c1 7.62%, O=c1c(CCc2ccccc2)nc2cnc(N3CCOCC3)nc2n1C[C@H]1CCCO1 -15.5%
